AddAB inh = less growth of phage-infected E. coli with AddAB | E. coli expressing H. pylori AddAB, absorbance growth | inhibition, % at 11.9 µM | 330,000 compounds, 0.29% hits; in the data active means inhibition above about 12%
E coli growth-1 = reduces bacterial viability in AddAB counter-screen | E. coli V3065 growth, OD600 absorbance, 18 h | inhibition, % at 11.9 µM | 330,000 compounds, 0.27% hits;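 active means inhibition above the campaign's mean inhibition across all tested compounds plus 3 SD, cut at about 9.9% in these data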;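 further: uninfected addAB+ strain grown without phage in ampicillin broth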
E coli growth-2 = inhibitors of Escherichia coli growth. OD600, 23 h; active compounds read low. OD600 absorbance (no concentration beside the values). 330,000 compounds, 0.21% hits;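 active means OD600 absorbance below the run mean of sample wells minus 3.6 SD, in any replicate, cut at about 0.56 in these data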
Tat transport = inhibitors of E. coli Tat protein transport; E. coli MC4100 TorA-mCherry Tat export, fluorescence; inhibition, % at 10 µM; 340,000 compounds, 0.036% hits;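 active means mean replicate inhibition at least 50% and at least half of replicates individually reaching 50%; inconclusive means only one of the two criteria met; inactive means neither criterion met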;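 further: exported cargo escapes ClpAP degradation while cytoplasmic cargo is degraded and loses fluorescence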
phage Ecoli inh = E. coli growth loss with phage present. AID 651602. inhibition, % at 11.9 µM. 360,000 compounds, 0.26% hits. growth absorbance; in the data active means inhibition above about 11%
RecBCD conf = growth loss of phage-infected V66 E. coli, RecBCD confirmation screen | shares compounds with phage Ecoli inh | E. coli V66 + T4 2- phage, growth OD | inhibition, % at 11.9 µM | 890 compounds, 45% hits;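 active means mean inhibition over triplicates exceeding the hit threshold derived in the original primary screen, cut at about 11% in these data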
Ecoli viability = bacterial viability inhibition counter-screen for RecBCD. shares compounds with phage Ecoli inh. E. coli viability, absorbance (OD) growth. inhibition, % at 11.9 µM. 890 compounds, 29% hits; in the data active means inhibition above about 20%;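 further: E. coli strain V66 grown with compound alone and no phage infection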
AddAB counter = growth loss of phage-infected AddAB E. coli, RecBCD counter-screen | inhibition, % at 11.9 µM | shares compounds with phage Ecoli inh | AID 651984 | 890 compounds, 45% hits | E. coli expressing H. pylori AddAB + T4 phage, OD growth; gene 2 mutant T4, recBCD-deleted host;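 active means mean inhibition above the solvent-only control wells' mean plus 3 SD, cut at about 22% in these data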;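 further: higher means less bacterial growth from phage killing when AddAB is blocked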
Of the large screens only hits and unclear results are named; the others gave an inactive call (follow-up assays come after a bar, where shown). A selection: hits, their analogues and other compounds. The true share with any hit is near 0.5%.

Cc1noc(C)c1COC(=O)c1cc(S(=O)(=O)N2CCOCC2)ccc1Cl	none
O=[N+]([O-])c1ccc(N/N=C/c2ccc(O)c(O)c2O)c(S(=O)(=O)N2CCOCC2)c1	phage Ecoli inh 11.0 (no result: AddAB inh, E coli growth-1, E coli growth-2) | RecBCD conf inactive | Ecoli viability inactive | AddAB counter inactive
O=C(CSc1ccc(-c2cccnc2)nn1)c1ccc([N+](=O)[O-])cc1	none
Cc1cc(NC(c2cccnc2)c2ccc3cccnc3c2O)no1 (stereo not drawn)	phage Ecoli inh 13 | RecBCD conf inactive | Ecoli viability inactive | AddAB counter inactive
COCC=CC1=CC2=CC(=O)C(C)(OC(=O)c3cnc4ccccc4n3)C(=O)C2=CN1c1ccccc1 (stereo not drawn)	none (no result: AddAB inh, E coli growth-1, Tat transport, phage Ecoli inh)
c1cc(-c2ccsc2)n2ccnc2c1	phage Ecoli inh 10.9 (no result: AddAB inh, E coli growth-1, E coli growth-2, Tat transport) | RecBCD conf inactive | Ecoli viability inactive | AddAB counter inactive
CC[C@@]12C(=O)N(c3cccc(Br)c3)C(=O)N1C(c1ccc(Br)cc1)C1C(=O)N(C(C)(C)C)C(=O)C12 (stereo partly drawn)	none (no result: AddAB inh, E coli growth-1, Tat transport, phage Ecoli inh)
CCOC(=O)C1C2COc3ccc(Br)cc3C2N2C(=O)c3cc(F)c(F)cc3NC(=O)[C@@]12C (stereo partly drawn)	none (no result: AddAB inh, E coli growth-1, Tat transport, phage Ecoli inh)
Cc1cc(NC(=O)Cn2c(C)nc3ccccc3c2=O)ccc1Br	AddAB inh 20, E coli growth-1 19, phage Ecoli inh 13 | RecBCD conf 12 | Ecoli viability inactive | AddAB counter inactive
COc1cccc(C2=CC(=O)CC(c3ccc(OC)c(OC)c3)C2)c1 (stereo not drawn)	none (no result: AddAB inh, E coli growth-1, Tat transport, phage Ecoli inh)
CC(C)CC(CN=[N+]=[N-])N1CCN(C)CCC1=O (stereo not drawn)	none (no result: AddAB inh, E coli growth-1, Tat transport, phage Ecoli inh)
COc1c(OC)c(O)c2c(=O)c(O)c(-c3ccccc3)oc2c1OC	none
Cc1cc(-c2ccccc2)n(-c2cc(NN=Cc3ccccc3O)ncn2)n1	none (no result: AddAB inh, E coli growth-1, Tat transport, phage Ecoli inh)
O=[N+]([O-])c1cc(Cl)c(O)c2ncccc12	E coli growth-2 0.068, phage Ecoli inh 44 (no result: AddAB inh, E coli growth-1) | RecBCD conf 53 | Ecoli viability 55 | AddAB counter 46
NC(=S)NN=Cc1cn(CCC(=O)O)nc1-c1cccc(Br)c1	none (no result: AddAB inh, E coli growth-1, Tat transport, phage Ecoli inh)
COC(=O)c1ccc2c(c1)C(C)(C)C(C=Cc1ccc(OC)c(OC)c1OC)=[N+]2C	none (no result: AddAB inh, E coli growth-1, Tat transport, phage Ecoli inh)
Oc1c(C(Nc2cccc(C(F)(F)F)c2)c2cccnc2)ccc2cccnc12 (stereo not drawn)	phage Ecoli inh 12 | RecBCD conf inactive | Ecoli viability inactive | AddAB counter inactive
Cc1cc(-c2ccccc2)n(-c2cc(N/N=C/c3ccccc3O)ncn2)n1	phage Ecoli inh 16.3 (no result: E coli growth-2) | RecBCD conf inactive | Ecoli viability inactive | AddAB counter inactive
CO/N=C(\C(=O)N[C@@H]1C(=O)N2C(C(=O)O)=C(COC(N)=O)CS[C@H]12)c1ccco1	phage Ecoli inh 63.2 (no result: E coli growth-2) | RecBCD conf 92.7 | Ecoli viability 97.6 | AddAB counter 80.6
COc1ccc(S(=O)(=O)N(CCC(N)=O)Cc2ccco2)cc1OC	phage Ecoli inh 98.1 | RecBCD conf inactive | Ecoli viability inactive | AddAB counter inactive
Cc1ccc(NCCN(C)C)c2c(=O)c3cc(O)ccc3sc12	none (no result: AddAB inh, E coli growth-1, E coli growth-2)
CC(C)C[C@H](NC(=O)N1CCCCCC1)C(=O)O	phage Ecoli inh 55 | RecBCD conf inactive | Ecoli viability inactive | AddAB counter inactive
O=C(C=CNc1ccc(F)c(Cl)c1)c1ccco1	none (no result: AddAB inh, E coli growth-1, Tat transport, phage Ecoli inh)
CCn1cc(C(=O)N[C@H](C)c2ccccc2)c(=O)c2cc(F)c(N3CCN(C)CC3)cc21	none
C=CCC(CC(=O)N(CCO)Cc1ccccc1)C(=O)NCCOC(=O)C(CC=C)CC(=O)OC(C)(C)C (stereo not drawn)	none (no result: AddAB inh, E coli growth-1, Tat transport, phage Ecoli inh)
O=C(Oc1c(Br)cc([N+](=O)[O-])cc1Br)c1cccnc1	E coli growth-2 0.484, phage Ecoli inh 12.6 | RecBCD conf 14.0 | Ecoli viability inactive | AddAB counter inactive
COc1cccc(-c2cnc(C(O)c3ccc(F)c(C)c3)[nH]2)c1 (stereo not drawn)	phage Ecoli inh 12 (no result: AddAB inh, E coli growth-1, E coli growth-2, Tat transport) | RecBCD conf inactive | Ecoli viability inactive | AddAB counter inactive
Nn1c(SCc2cccc(Br)c2)nnc1-c1ccncc1	phage Ecoli inh 100 | RecBCD conf inactive | Ecoli viability inactive | AddAB counter inactive
COC(=O)N1C(C)C=C[C@]1(Cc1ccccc1)C(=O)OC (stereo partly drawn)	none (no result: AddAB inh, E coli growth-1, Tat transport, phage Ecoli inh)
NC(=O)C1CC2(CC(c3cccc(NC(=O)C4CCC(=O)N4)c3)=NO2)CN1C(=O)Cc1ccc([N+](=O)[O-])cc1 (stereo not drawn)	none (no result: AddAB inh, E coli growth-1, Tat transport, phage Ecoli inh)
CC(=O)SC1CC(=O)N(c2c(C)cccc2C)C1=O (stereo not drawn)	phage Ecoli inh 11.5 | RecBCD conf inactive | Ecoli viability inactive | AddAB counter inactive
COc1cccc(-c2cnc(C(O)c3cc(C)cc(C)c3)[nH]2)c1 (stereo not drawn)	phage Ecoli inh 13 (no result: AddAB inh, E coli growth-1, E coli growth-2, Tat transport) | RecBCD conf inactive | Ecoli viability inactive | AddAB counter inactive
CCN1C(=O)C2C(c3ccc(-c4ccc(Cl)c(Cl)c4)c(OC)c3)N[C@@](C)(C(=O)OC)C2C1=O (stereo partly drawn)	none (no result: AddAB inh, E coli growth-1, Tat transport, phage Ecoli inh)
COC(=O)C1=C(C)N(Cc2ccccc2C(F)(F)F)C(=NCc2ccccc2)NC1c1ccc(C(F)(F)F)cc1 (stereo not drawn)	phage Ecoli inh 13 (no result: AddAB inh, E coli growth-1, E coli growth-2, Tat transport) | RecBCD conf inactive | Ecoli viability inactive | AddAB counter inactive
c1ccc(-c2nnc(-c3ccccn3)nn2)nc1	none
CCCc1nc2c(=O)n(C)c(=O)nc-2n(C)n1	E coli growth-2 0.44, phage Ecoli inh 18 (no result: AddAB inh, E coli growth-1) | RecBCD conf 16 | Ecoli viability inactive | AddAB counter 36
CC(=O)N1C(C)C=C[C@]1(Cc1ccccc1)C(=O)O (stereo partly drawn)	none (no result: AddAB inh, E coli growth-1, Tat transport, phage Ecoli inh)
CCOc1ccc(NC(=O)Nc2ccc3nsnc3c2)cc1	phage Ecoli inh 11.2 | RecBCD conf inactive | Ecoli viability inactive | AddAB counter inactive
Cc1cccc(C=Cc2nc3ccccc3c(=O)n2Cc2ccccc2)c1	none (no result: AddAB inh, E coli growth-1, Tat transport, phage Ecoli inh)
Cc1cccc(Nc2nnc(SCc3cn4ccsc4n3)s2)c1	phage Ecoli inh 17 | RecBCD conf inactive | Ecoli viability inactive | AddAB counter inactive
Nc1nc(F)nc2c1ncn2[C@@H]1O[C@H](CO)[C@@H](O)[C@@H]1O	phage Ecoli inh 75 (no result: E coli growth-2) | RecBCD conf 78 | Ecoli viability 79 | AddAB counter 78
NS(=O)(=O)c1ccc(NN=Cc2ccc(O)cc2O)c([N+](=O)[O-])c1	none (no result: AddAB inh, E coli growth-1, Tat transport, phage Ecoli inh)
COc1ccc(C2C=CCN(S(=O)(=O)C=Cc3ccccc3)CC(=O)N2Cc2ccc(F)cc2)cc1 (stereo not drawn)	none (no result: AddAB inh, E coli growth-1, Tat transport, phage Ecoli inh)
Cc1ccc(NC(=O)C(c2ccccc2)c2ccccc2)nc1	none

Screening results from PubChem BioAssay.
